Rows were chosen to be rich in hits. Some 11% of all compounds tested hit in one or more screens of this group.
NS1 function inh: qHTS Assay for Inhibitors of Influenza NS1 Protein Function | AID 2326, 2010 | Potency, µM (series often up to 46.1 µM) | 270,000 tested, 0.4% active; calls by dose curve; further: actives are rising curves; nearly all actives have a fitted effect of over 50% in size
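S. cerevisiae expressing influenza A NS1, grown in glucose, washed, then diluted 1:100 into pH 6.0 -URA galactose medium with 23 nl compound. Growth recovery read as OD600; NS1-free strain serves as control.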
Sm TGR inh: qHTS Assay for the Inhibitors of Schistosoma Mansoni Peroxiredoxins; Schistosoma mansoni thioredoxin glutathione reductase (TGR), Q962Y6; purified TGR, DTNB reduction, TNB absorbance 405 nm; Potency, µM (highest dose often 114 µM), most hits filed as inhibitors; 360,000 tested, 3% active; AID 485364, 2010; further: nearly all actives have a fitted effect of over 60% in size
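First, TGR (20 nM dispensed) and NADPH were mixed with compound. Second, a 15 min room-temperature incubation followed. Third, further NADPH and then DTNB were added to start the reaction. Finally, TNB absorbance was monitored kinetically.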
Pf growth 96h: Primary qHTS for delayed death inhibitors of the malarial parasite plastid, 96 hour incubation. P. falciparum luciferase reporter growth, 96 h. Potency, µM (top dose mostly 28.7 µM), hits mostly inhibitors. 320,000 tested, 6.9% active. AID 504834, 2011
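96 h incubation, 37 C, 5% CO2, of luciferase-reporter P. falciparum-infected RBCs (2% hematocrit, 0.05% parasitemia final) with test compounds; endpoint luminescence.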
Pf growth 48h: Primary qHTS for delayed death inhibitors of the malarial parasite plastid, 48 hour incubation | P. falciparum luciferase growth in erythrocytes, 48 h | Potency, µM (highest dose often 28.7 µM), usual class: inhibitors | 310,000 tested, 5.9% active | AID 504832, 2011
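Growth was read as firefly luciferase luminescence after a 48 h, 37 C, 5% CO2 exposure of compounds to reporter-bearing P. falciparum cultures (0.1% parasitemia, 2% hematocrit final) in Albumax-supplemented RPMI 1640.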
AMA1 RON2 block: qHTS for Inhibitors of AMA1-RON; Towards Development of Antimalarial Drug Lead: Primary Screen. Plasmodium falciparum AMA1 (3D7) - RON2 peptide interaction. Potency, µM (series often up to 58.2 µM), hits mostly inhibitors. AlphaScreen AMA1-biotinylated RON2 peptide binding. 360,000 tested, 0.2% active; further: nearly all actives have a fitted effect of over 45% in size
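AMA1 (3D7) with his tag at 25 nM final met compounds first, then biotinylated RON2 peptide at 25 nM; detection used donor plus acceptor beads, 10 µg/mL apiece, read by AlphaScreen after 30 min at room temperature.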
A number is an active result; . = inactive; ? = inconclusive; / = not tested or not shown; ! = not confirmed by another sample; [ ] = dose if it differs, or a comment. Unless noted, the call rests on the fitted dose curve; in most records, active means well fitted curve in the direction sought with a large enough effect; inconclusive means small, poorly fitted or top-dose-only effect, or another doubt; inactive means no such curve, though single readings can be large; an effect the other way counts as inactive or inconclusive.

SMILES | NS1 function inh | Sm TGR inh | Pf growth 96h | Pf growth 48h | AMA1 RON2 block
CC(=O)c1ccc(N2CCN(C(=O)CCCCn3c(=O)[nH]c4ccccc4c3=O)CC2)cc1 | / | . | / | / | /
O=C(N/N=C/c1cc(Br)ccc1O)c1ccncc1 | . | . | 1.7µM | 2.6µM | .
Cc1cccc(CSCc2ccc(C(=O)NC(C)C)o2)c1 | . | ? | 3.7µM | .[0.00184 µM] | .
O=C(CC1Sc2ncnn2C1=O)Nc1ccc(Br)cc1 (stereo not given) | . | 1µM | 10µM | . | .
CC1Cc2ccccc2N1C(=O)COC(=O)c1ccco1 (stereo not given) | / | / | / | / | .
CCOC(=O)C1=C(C)OC(N)=C(C#N)C1c1cc2cc(C)ccc2nc1N1CCCCC1 (stereo not given) | . | 3.5µM | . | ? | .
Cc1ccc(NC(=O)CC2OC(=O)c3ccccc32)cc1S(=O)(=O)N1CCOCC1 (stereo not given) | / | . | ? | ? | .
C=CCNc1nc(Cl)nc(Nc2ccc([N+](=O)[O-])cc2)n1 | / | . | 2.3µM | . | .
COc1ccc(OC)c(-c2csc(NC(=O)c3ccc(OCC4CCCO4)cc3)n2)c1 (stereo not given) | . | . | 11.7µM | ? | .
CC(C)Cn1c2c(c(=O)[nH]c1=O)C(C(F)(F)F)(C(F)(F)F)N=C(CCC1CCCCC1)N2 | . | . | . | 9.28µM | .
Cc1ccc(CS(=O)Cc2ccc(C(=O)NCc3ccc(OC(C)C)cc3)o2)cc1 (stereo not given) | . | . | . | . | .
CCOc1ccc(CN2CCN(C/C=C/c3ccc(OC)cc3)CC2CCO)cc1 (stereo not given) | . | . | . | . | .
COCCOC(=O)c1c(C)nc(SCC(=O)Nc2ccc(OC)cc2)c(C#N)c1-c1ccco1 | . | . | .[5.75 µM] | / | .
COc1cc(Cl)c(C)cc1NC(=O)c1cc(CN2CCOCC2)on1 | / | . | / | / | /
CC1CC(C)CN(C(=O)CCC(=O)Nc2nnc(C(C)C)s2)C1 (stereo not given) | . | . | ? | ? | .
Cc1cccc(C)c1OCC(=O)NCc1nnc(SCC(=O)NC2CCCCC2)n1C | . | . | . | 12µM | .
COc1cc2c(cc1OC)CN(C(=O)CCNS(=O)(=O)c1ccc(Br)cc1)CC2 | / | . | ? | 9.3µM | .
Cc1ccc(S(=O)(=O)N(C)C)cc1NC(=S)Nc1cccc2ccccc12 | . | 16µM | . | ? | .
Clc1ccc(N2N=C(c3cccs3)CC2c2ccco2)cc1 (stereo not given) | . | . | 2.6µM | . | .
COc1ccc(-c2ccc(CCC(=O)O)n2-c2ccccc2O)cc1 | . | 28.2µM! | . | . | .
Cc1c(-c2ccccc2)n(-c2ccccc2O)c2nc3c(c(=O)n(C)c(=O)n3C)n12 | / | . | / | / | /
CC1(C)CC(=O)C2=C(C1)c1c(ccc3ccccc13)NC2c1ccc(C(=O)O)cc1 (stereo not given) | . | . | ? | ? | .
CCC(C)C(=O)Nc1nnc(SCC(=O)N2C(C)CCCC2C)s1 (stereo not given) | . | . | . | ? | .
COc1ccc(Cl)cc1Nc1nc(N)c2ccccc2n1 | . | . | ? | 9.3µM | .
O=C(O)c1cccc(NC2=C(n3nnc4ccccc43)C(=O)c3ccccc3C2=O)c1 | . | 44.7µM | 1.85µM | 5.22µM | .
SMILES | NS1 function inh | Sm TGR inh | Pf growth 96h | Pf growth 48h | AMA1 RON2 block
CC1=CC2=NC(=O)/C(=C\c3cc(C)n(-c4ccccc4F)c3C)C(=N)N2O1 | . | . | ? | 10.4µM | .
COc1ccc(Cn2c(O)c(/C=N/NC(=O)c3ccccc3O)c(=O)[nH]c2=O)cc1 | . | ? | . | . | .
O=C(Nn1c(SCc2ccccc2F)nc2ccsc2c1=O)c1ccccc1 | . | . | 6.6µM | . | .
Cc1ccccc1COc1ccc(-c2nnn(CC(=O)O)n2)cc1 | . | . | ? | . | .
CC(C)(C)C(=O)Nc1ccc(C(=O)OC2CCCCC2)cc1 | . | . | / | . | .
Cc1cc(C=O)c(C)n1-c1sc2c(c1C(=O)O)CCCC2 | . | . | ? | . | .

Source: PubChem BioAssay
